Results filed as inconclusive are left out. Activity calls are given as the source filed them. Calls follow the shape of the dose curve; as a rule, active = well fitted curve in the direction sought with a large enough effect; inconclusive = small, poorly fitted or top-dose-only effect, or another doubt; inactive = no such curve, though single readings can be large; an effect the other way counts as inactive or inconclusive.
What was measured:
[1] = tested on: C33A; assay: Primary qHTS to identify gynecologic anti-cancer compounds using libraries of approved drugs and bioactive compounds (AID 1345084); settings: Gynecologic cancer cell panel viability, ATPlite luminescence, 48 h; series mostly up to 57.5 µM; also: nearly all actives have a fitted effect of over 55% in size
Method in brief: (§1)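 Cells, 1,000 per well, plated 16 h, then exposed 48 h at 37 C to compounds. Viability by ATPlite luminescence after 15 min at room temperature.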

[2] = tested on: CAOV3; assay: as above; settings: Gynecologic cancer cell panel viability, ATPlite luminescence, 48 h; series mostly up to 57.5 µM
Method in brief: as §1

[3] = tested on: CASKI; assay: as above; settings: Gynecologic cancer cell panel viability, ATPlite luminescence, 48 h; series mostly up to 57.5 µM
Method in brief: as §1

[4] = tested on: Es-2; assay: as above; settings: Gynecologic cancer cell panel viability, ATPlite luminescence, 48 h; series mostly up to 57.5 µM
Method in brief: as §1

[5] = tested on: HeLa; assay: as above; settings: Gynecologic cancer cell panel viability, ATPlite luminescence, 48 h; series mostly up to 57.5 µM
Method in brief: as §1

[6] = tested on: Hek293T; assay: as above; settings: Gynecologic cancer cell panel viability, ATPlite luminescence, 48 h, control line for the selectivity index; series mostly up to 57.5 µM
Method in brief: as §1

[7] = tested on: JEG-3; assay: as above; settings: Gynecologic cancer cell panel viability, ATPlite luminescence, 48 h; series mostly up to 57.5 µM
Method in brief: as §1

[8] = tested on: OV90; assay: as above; settings: Gynecologic cancer cell panel viability, ATPlite luminescence, 48 h; series mostly up to 57.5 µM
Method in brief: as §1

[9] = tested on: PA-1; assay: as above; settings: Gynecologic cancer cell panel viability, ATPlite luminescence, 48 h; series mostly up to 57.5 µM
Method in brief: as §1

[10] = tested on: SKOV3; assay: as above; settings: Gynecologic cancer cell panel viability, ATPlite luminescence, 48 h; series mostly up to 57.5 µM
Method in brief: as §1

[11] = tested on: Tov-21-G; assay: as above; settings: Gynecologic cancer cell panel viability, ATPlite luminescence, 48 h; series mostly up to 57.5 µM
Method in brief: as §1

[12] = tested on: Tov112D; assay: as above; settings: Gynecologic cancer cell panel viability, ATPlite luminescence, 48 h; series mostly up to 57.5 µM
Method in brief: as §1

[13] = Drug repurposing screens with cells derived from glioblastoma tumor samples (AID 1345199); settings: GBM patient neurospheres viability, ATP luminescence, 48 h; also: nearly all actives have a fitted effect of over 40% in size; also: potency is read from the fitted curve at half-maximal effect
Method in brief: (§2)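 Four patient lines of CD133+ GBM neurospheres were screened at several concentrations; hits were retested in those lines plus three slower-growing GBM lines, using 48-hour treatment and ATP-based viability.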

[14] = tested on: astro; assay: as above; settings: viability, ATP luminescence, 48 h; series mostly up to 45.9 µM
Method in brief: as §2

[15] = at 20 µM (top of the series), tumour line C
[16] = at 21.2 µM (top of the series), tumour line B
[17] = at 21.2 µM (top of the series), tumour line D
[18] = at 45.9 µM (top of the series), tumour line B
[19] = at 45.9 µM (top of the series), tumour line D
[20] = at 46 µM (top of the series), tumour line A
[21] = at 46.1 µM (top of the series), tumour line C
[22] = at 21.3 µM (top of the series), tumour line A
% is scaled to controls: 0 for no effect and ±100 for the full control effect.

NCc1ccc(S(N)(=O)=O)cc1
inactive: outcome [1] | outcome [2] | outcome [3] | outcome [4] | outcome [5] | outcome [6] | outcome [7] | Potency [8] | outcome [9] | outcome [10] | outcome [11] | outcome [12] | activity, negative = cell killing [13, 15] 8.51% | activity, negative = cell killing [13, 16] -1.96% | activity, negative = cell killing [13, 17] -7.46%

O=c1[nH]cnc2nc[nH]c12
inactive: outcome [1] | outcome [2] | outcome [3] | outcome [4] | outcome [5] | outcome [6] | outcome [7] | Potency [8] | outcome [9] | outcome [10] | outcome [11] | outcome [12] | activity, negative = cell killing [13, 18] -0.606% | activity, negative = cell killing [13, 19] 15.6% | activity, negative = cell killing [13, 20] -28.5% | activity, negative = cell killing [13, 21] -12.9%

CCN(CC)CCc1nc(-c2ccccc2)no1
inactive: outcome [1] | outcome [2] | outcome [3] | outcome [4] | outcome [5] | outcome [6] | outcome [7] | Potency [8] | outcome [9] | outcome [10] | outcome [11] | outcome [12] | activity, negative = cell killing [13, 15] -35.3% | activity, negative = cell killing [13, 16] 0.0715% | activity, negative = cell killing [13, 17] 5.97% | activity, negative = cell killing [13, 22] -18.4%

CCN(CC)CC1CCCCN1CC(=O)N1c2ccccc2C(=O)Nc2cccnc21 (stereo not drawn)
active: Potency ([13]; tumour line A) 20 µM
inactive: outcome [1] | outcome [2] | outcome [3] | outcome [4] | outcome [5] | outcome [6] | outcome [7] | Potency [8] | outcome [9] | outcome [10] | outcome [11] | outcome [12] | activity, negative = cell killing [13, 18] -15.7% | activity, negative = cell killing [13, 19] -5.02% | activity, negative = cell killing [13, 21] -18.7%

CC(=O)Oc1cccc(C)c1
inactive: outcome [1] | outcome [2] | outcome [3] | outcome [4] | outcome [5] | outcome [6] | outcome [7] | Potency [8] | outcome [9] | outcome [10] | outcome [11] | outcome [12] | activity, negative = cell killing [13, 18] -2.63% | activity, negative = cell killing [13, 19] -6.87% | activity, negative = cell killing [13, 20] -17.9% | activity, negative = cell killing [13, 21] -0.258%

CC(=O)OC[C@H]1O[C@@](COC(C)=O)(O[C@H]2O[C@H](COC(C)=O)[C@@H](OC(C)=O)[C@H](OC(C)=O)[C@H]2OC(C)=O)[C@@H](OC(C)=O)[C@@H]1OC(C)=O
inactive: outcome [1] | outcome [2] | outcome [3] | outcome [4] | outcome [5] | outcome [6] | outcome [7] | Potency [8] | outcome [9] | outcome [10] | outcome [11] | outcome [12] | activity, negative = cell killing [13, 18] -8.85% | activity, negative = cell killing [13, 19] -9.16% | activity, negative = cell killing [13, 20] -28.7% | activity, negative = cell killing [13, 21] 2.01% | outcome [14]

CC1(C)[C@@H](OC(=O)CCC(=O)O)CC[C@]2(C)[C@H]3C(=O)C=C4[C@@H]5C[C@@](C)(C(=O)O)CC[C@]5(C)CC[C@@]4(C)[C@]3(C)CC[C@@H]12
inactive: outcome [1] | outcome [2] | outcome [3] | outcome [4] | outcome [5] | outcome [6] | outcome [7] | Potency [8] | outcome [9] | outcome [10] | outcome [11] | outcome [12] | activity, negative = cell killing [13, 15] -5.99% | activity, negative = cell killing [13, 16] -8.6% | activity, negative = cell killing [13, 17] -19.2% | activity, negative = cell killing [13, 22] -22.2% | outcome [14]

CCCCCCCCCCC(CO)CCCCCCCC (stereo not drawn)
active: Potency ([13]; tumour line A) 25.1 µM
inactive: outcome [1] | outcome [2] | outcome [3] | outcome [4] | outcome [5] | outcome [6] | outcome [7] | Potency [8] | outcome [9] | outcome [10] | outcome [11] | outcome [12] | activity, negative = cell killing [13, 18] -11.9% | activity, negative = cell killing [13, 19] -0.979% | activity, negative = cell killing [13, 21] 14%

Cn1c([N+](=O)[O-])cnc1COC(N)=O
inactive: outcome [1] | outcome [2] | outcome [3] | outcome [4] | outcome [5] | outcome [6] | outcome [7] | Potency [8] | outcome [9] | outcome [10] | outcome [11] | outcome [12] | activity, negative = cell killing [13, 18] -9.55% | activity, negative = cell killing [13, 19] -8.48% | activity, negative = cell killing [13, 20] -18.6% | activity, negative = cell killing [13, 21] -20.8% | outcome [14]

O[C@@H]1CO[C@H]2[C@@H]1OC[C@@H]2O
inactive: outcome [1] | outcome [2] | outcome [3] | outcome [4] | outcome [5] | outcome [6] | outcome [7] | Potency [8] | outcome [9] | outcome [10] | outcome [11] | outcome [12] | activity, negative = cell killing [13, 18] -8.03% | activity, negative = cell killing [13, 19] 1.68% | activity, negative = cell killing [13, 21] -10.9%

CCCNC(C)(C)COC(=O)c1ccccc1
inactive: outcome [1] | outcome [2] | outcome [3] | outcome [4] | outcome [5] | outcome [6] | outcome [7] | Potency [8] | outcome [9] | outcome [10] | outcome [11] | outcome [12] | activity, negative = cell killing [13, 18] -3.47% | activity, negative = cell killing [13, 19] 11.4% | activity, negative = cell killing [13, 20] -6.31% | activity, negative = cell killing [13, 21] 1.22%

CCOC(=O)OC(C)OC(=O)[C@@H]1N2C(=O)[C@@H](NC(=O)[C@H](N)c3ccccc3)[C@H]2SC1(C)C (stereo partly drawn)
inactive: outcome [1] | outcome [2] | outcome [3] | outcome [4] | outcome [5] | outcome [6] | outcome [7] | Potency [8] | outcome [9] | outcome [10] | outcome [11] | outcome [12] | activity, negative = cell killing [13, 15] 7.44% | activity, negative = cell killing [13, 16] -8.91% | activity, negative = cell killing [13, 17] -1.55%

C[N+](C)(C)CC(O)CC(=O)[O-] (stereo not drawn)
inactive: outcome [1] | outcome [2] | outcome [3] | outcome [4] | outcome [5] | outcome [6] | outcome [7] | Potency [8] | outcome [9] | outcome [10] | outcome [11] | outcome [12] | activity, negative = cell killing [13, 18] -2.63% | activity, negative = cell killing [13, 19] -13.3% | activity, negative = cell killing [13, 21] -12.8%

CC(C)c1cc2c(cc1S(=O)(=O)O)[C@@]1(C)CCC[C@@](C)(C(=O)O)[C@@H]1CC2
inactive: outcome [1] | outcome [2] | outcome [3] | outcome [4] | outcome [5] | outcome [6] | outcome [7] | Potency [8] | outcome [9] | outcome [10] | outcome [11] | outcome [12] | activity, negative = cell killing [13, 18] -17.5% | activity, negative = cell killing [13, 19] -7.28% | activity, negative = cell killing [13, 20] -18.1% | activity, negative = cell killing [13, 21] -15.9%
